# Experimental data: ChEMBL document CHEMBL3988442, “University of Dundee, Small-Polar-MMV Screening Library” (2021)
# The whole screen tested about 48,000 compounds, of which about 13,000 (27%) showed an effect of 50% or more. This is one part of the list.
# System: Wolbachia pipientis
# Experiment: Anti-Wolbachia Cell-Based Screen
# Assay type: functional
# Set-up: scale not given: in the data most compounds retested in dose-response had high values
# Conditions: 5 µM
row,Structure (SMILES),Percent Effect [%]
1,N#Cc1ccc(N2CCCC2Cn2cccn2)nc1 (stereo not given),15.37
2,CC(NC(=O)N(C)Cc1ccncc1)c1nncn1C (stereo not given),2.48
3,O=C(NCc1nc(C2CCCCC2)no1)C1CC(=O)N(C2CCCC2)C1 (stereo not given),-9.19
4,C[S+]([O-])c1ccc(NC(=O)Cc2cccnc2)cc1F (stereo not given),6.367
5,CN(Cc1cc[nH]n1)C(C(=O)O)c1ccc(Cl)cc1 (stereo not given),-11.22
6,C[C@@H]1CN(Cc2ccncc2)C[C@@]1(O)C1CC1,102.1
7,O=C(CCN1C(=O)CCC1=O)Nc1ccc(OCC(F)(F)F)nc1,-54.38
8,N#Cc1ccc(NCCCN2C(=O)COc3ccccc32)nc1,-5.647
9,Cc1nn2c(-c3cnn(C)c3)nnc2s1,91.48
10,O=C(C1CCC1)N1CCCC(c2cccc(-n3ccnc3)n2)C1 (stereo not given),120
11,CN(Cc1ccncc1)C(=O)c1ccc2c(c1O)OC(C)(C)C2,-3.741
12,Cn1cc(NC(=O)CCCc2cccs2)c(=O)n(C)c1=O,-5.332
13,CC(C)COc1cncc(NCC(O)c2ccco2)n1 (stereo not given),9.809
14,Cc1noc(C)c1CN(C)C(=O)C1CCCCN1S(C)(=O)=O (stereo not given),-0.5133
15,C=C(C)CN(CC)S(=O)(=O)c1c(F)cc(NC(C)=O)cc1F,26.08
16,Cn1cnc(NC(=O)C2CC(=O)N(c3cccc(F)c3)C2)n1 (stereo not given),77.24
17,CN1CCOC(CNC(=O)CCc2cc(F)ccc2F)C1 (stereo not given),5.661
18,Cc1ccc(NC2CCN(C(=O)Cc3csc(C)n3)CC2)nn1,1.97
19,Cc1ccc(-c2cc(-c3nc(CN4CCN(C)CC4)no3)n[nH]2)cc1,-2.901
20,Cn1ncc(N2CCC(CNC(=O)[C@@H](N)c3ccccc3)CC2)cc1=O,-13.88
21,NC(=O)C1CCCN(Cc2c(-c3ccco3)[nH]c3ncccc23)C1 (stereo not given),-7.112
22,COCCN1Cc2ccnn2CC(COCc2cccnc2)C1 (stereo not given),-11.51
23,Cl.O=C(c1ccccc1)N1CCC2(CC1)CNc1c(F)cccc12,97.7
24,CNC(=O)c1ccc(CNC(=O)c2cc(C(C)C)n(C)n2)cc1,-0.9811
25,O=C(NCC(O)c1cccc(F)c1)C1CCN(C2CCCCC2)CC1 (stereo not given),-12.87
26,CSCCC(=O)N1CCC(c2nccn2CCN(C)C)CC1,-6.399
27,Cc1nnc([C@@H]2CC[C@@H]3[C@@H](CCN3CC3CCOCC3)O2)o1,8.23

row,Structure (SMILES),Percent Effect [%]
1,CCN1N=C(C(=O)N2CCCC(c3nc(C)cs3)C2)CCC1=O (stereo not given),85.99
2,Cc1noc(CN2CCOC(CN(C)C)C2)n1 (stereo not given),4.204
3,CCc1nc(CN2CCN(c3ncnc4cc(F)ccc34)CC2)no1,-16.98
4,COc1ccc(Cl)cc1-c1cc(NC(=O)C2CNC(=O)N2)[nH]n1 (stereo not given),7.586
5,CC(=O)N1CC(C)CN(C(=O)c2cccnc2C)c2ccccc21 (stereo not given),91.16
6,CCS(=O)(=O)N1CC[C@@H]2[C@H](CC1)N(Cc1cccnc1)CCS2(=O)=O.O=C(O)C(F)(F)F.O=C(O)C(F)(F)F,110.8
7,Cc1nn(C)cc1-c1cc(C(=O)NCC(C)(C)c2cccc(F)c2)n[nH]1,113.6
8,COc1ccccc1CC1CCCN(CC(N)=O)C1 (stereo not given),-5.386
9,CCc1ccc(C(=O)N2CCC(O)(CN3CCOCC3)C(C)(C)C2)[nH]1 (stereo not given),-6.859
10,CC(=O)Nc1cccc(Cn2nc(C)nc2C)c1,5.981
11,CN(C)c1ncccc1CNC(=O)N(Cc1ccccc1F)C1CC1,8.051
12,O=C(O)C(F)(F)F.c1ccc(N2CCCC3(COCCN(c4nccs4)C3)C2)nc1 (stereo not given),-9.014
13,CCc1nc(CNc2ccc(C(=O)NCc3ccco3)cc2C)no1,-7.097
14,CCc1nc(C2CCCN(C(=O)NC3CC3)C2)no1 (stereo not given),109.2
15,CCc1noc(CN(CC(=O)N2CCCCC2)c2cccc(C)c2)n1,13.21
16,Cc1nc(C)c2c(n1)CCN(C(=O)CN(C)C)CC2,-4.048
17,CCc1cc(=O)[nH]c2nnc(SCC(=O)NC(C)C)n12,9.216
18,c1ccc2c(c1)CC(N1CCCC(NCc3ccc4nonc4c3)C1)C2 (stereo not given),0.08784
19,CC(C)(C)NC(=O)c1ccccc1NC(=O)c1ccncc1,2.582
20,COCCCN1CCC(NC(=O)C(C)C)CC1,12.3
21,CC(C)c1cc(C(=O)NCCN2CCCS2(=O)=O)n[nH]1,-2.781
22,Cc1cnc(C(=O)N2CCc3ncnc(C)c3CC2)cn1,-11.83
23,Cc1ccc(=O)n(CC2(O)CCN(Cc3cnn(C)c3)CC2)n1,99.25
24,O=C(c1ccc(-n2cncn2)cc1)N1CCN(c2cnccn2)CC1,-5.785
25,COCCN1C(=O)C2(CCC(C(=O)Nc3ccc(C)cc3)CC2)N=C1C (stereo not given),-12.68
26,CC(CN1CCCC1)C(=O)N1CCC(c2nccn2CC2CC2)CC1 (stereo not given),-20.21
27,Cc1nonc1C(=O)N1CCc2c(ncn2CCc2ccccc2)C1,7.043

row,Structure (SMILES),Percent Effect [%]
1,Cc1noc(C2CCC3(CCN(C(=O)C4=CCCCC4)CC3)O2)n1 (stereo not given),-12.42
2,Cc1cc(CNC(=O)c2ccc(F)c(COCC3CC3)c2)no1,7.35
3,Cc1ccc(-c2nc(CC(=O)NCC(C)N3CCOCC3)cs2)o1 (stereo not given),-1.179
4,CC(O)c1cn(CC2CCN(C(=O)c3cscn3)CC2)nn1 (stereo not given),-31.81
5,O=C(c1ccon1)N1CCc2ncnc(NCc3ccccn3)c2CC1,-13.25
6,CSc1ncc(CNC(C)c2cnn(-c3ccc(F)cc3F)c2C)cn1 (stereo not given),-22.9
7,CCNC(=O)N(C)CCCc1n[nH]c(N)c1C#N,-6.653
8,CS(=O)(=O)NC[C@]12COC[C@H]1CN(Cc1ccc3c(c1)OCO3)C2.O=C(O)C(F)(F)F,100.7
9,COc1ncccc1C(=O)N1CCC(c2nnc(C3CC3)o2)CC1,16.61
10,CN(Cc1ccno1)C(=O)c1cccc(CC2CCNCC2)c1,-13.23
11,Cc1cnccc1NCCNC(=O)[C@H]1CNC[C@H](C(=O)N2CCCC2)C1,142
12,CC(C)c1nc2c(n1C)CCN(CCCc1nc3ccccc3o1)C2,-2.699
13,O=C(c1ccc(-n2ccnc2)nn1)N1CCCC1CCc1ccccc1 (stereo not given),7.406
14,Cc1ccccc1C(=O)N1CC[C@H](O)[C@@H](N2CCOCC2)CC1,126.5
15,O=C(Cn1ccc2ncccc2c1=O)N1CCSCC1,-22.33
16,O=C(NC[C@H]1OC[C@@H](NC(=O)C2CCCC2)[C@@H]1O)c1ccncc1,0
17,Cc1cnn(CCNCc2cc(C)no2)c1,0.9077
18,Cn1cccc(NC(=O)N2CCC(COCc3ccccc3)C2)c1=O (stereo not given),7.256
19,CC(NC(=O)Cc1ccccc1F)C(=O)N1CCS(=O)(=O)CC1 (stereo not given),-3.92
20,CCN(C)S(=O)(=O)c1c(F)cc(NC(C)=O)cc1F,15.35
21,CC(C)NC(=O)NC[C@H]1OC[C@@H](NCc2ccncc2)[C@@H]1O,2.532
22,OC1(CNC2CCN(c3ccccn3)CC2)CCc2ccccc21 (stereo not given),6.779
23,Cc1ccc(C)c(Oc2ccc(CNC(=O)C3CCS(=O)(=O)C3)cn2)c1 (stereo not given),-2.907
24,CCC1(C(=O)O)CCCN(C(=O)c2ccc(N3CCN(C)CC3)cc2)C1 (stereo not given),4.53
25,COc1cccn(Cc2nnc(-c3cccc(F)c3)o2)c1=O,-11.98
26,CCC(CNC(=O)Nc1cnn(CC)c1)N1CCCC1 (stereo not given),-8.538
27,Cc1nsc(NCc2ccc(S(=O)(=O)N(C)C(C)C)cc2)n1,22.68

row,Structure (SMILES),Percent Effect [%]
1,Cc1nnc2n1CCN(Cc1csc(-c3ccsc3)n1)C2,121.4
2,CC(C)CCN1CCC2(CCCN(c3nncs3)C2)C1.O=C(O)C(F)(F)F (stereo not given),-9.122
3,CN(C)c1nc(N)nc(CSCCC(=O)Nc2ccc(F)cc2)n1,-6.74
4,COc1c(C)cnc(CNC(=O)c2cc(C)nc3onc(C)c23)c1C,-1.817
5,CN1CCN(C(=O)[C@H]2C[C@@H]3CN(c4ncc(F)cn4)C[C@@H]3N2C)CC1.O=C(O)C(F)(F)F.O=C(O)C(F)(F)F.O=C(O)C(F)(F)F,6.01
6,O=c1cc(-c2ccc(F)cc2)nc2n1CCCCC2,114
7,CC(C)c1nc(CN(C)C2CCN(CCc3ccncc3)C2)no1 (stereo not given),78.23
8,Cc1ccc(CS(=O)(=O)CC(=O)NCc2ccccc2F)cc1,-26.12
9,CCCC(NC(=O)c1ccc(OC)cc1F)c1nnn[nH]1 (stereo not given),-0.1945
10,COCc1nc(C(=O)N2CCCC(n3ccnc3)C2)cs1 (stereo not given),102.7
11,CCc1csc(C2CCCN(C(=O)c3cc(C4CC4)[nH]n3)C2)n1 (stereo not given),98.97
12,Cc1ccc(N2CCC3(CCN(Cc4ccccn4)CC3)CC2)nn1,3.728
13,CN(CC(=O)N1CCCC1c1noc(C2CC2)n1)C1CC1 (stereo not given),-4.612
14,CCCc1cc(C(=O)NCCC2=CCCCC2)[nH]n1,-0.1472
15,CN(Cc1ccc(F)cc1)CC1(O)CCN(C(=O)c2ccn(C)n2)C1 (stereo not given),136.3
16,O=C(C1CCCC1)N1C[C@@H]2CCN(c3cnccn3)C[C@@H]2C1.O=C(O)C(F)(F)F,80.73
17,O=C(NC1CC(=O)N(Cc2cccc(F)c2)C1)c1ccncc1 (stereo not given),2.208
18,CCc1[nH]n(C)c(=N)c1-c1ccc2c(c1)OCO2,-3.293
19,COc1cc(Nc2c(C#N)c(=O)n(C)c(=O)n2C)cc(OC)c1,0.2169
20,O=S1(=O)CCC(N(CCc2ccc3c(c2)CCO3)C2CC2)C1 (stereo not given),-1.378
21,Cc1cccc(CN2CCC3(CCCN(C(=O)NC4CC4)C3)C2=O)n1.O=C(O)C(F)(F)F (stereo not given),34.29
22,CC(NC(=O)OC(C)(C)C)c1nnc(S(=O)(=O)Cc2ccc(Cl)cc2)o1 (stereo not given),137.4
23,COC(=O)c1ccoc1CN(C)CC(=O)N(C)C,115.3
24,CSc1ccc(-c2cc(CN)nc3ccnn23)cc1.Cl,95
